The results in this text go back to ChEMBL document CHEMBL4808148, “HDAC6 screening dataset using tau-based substrate in an enzymatic assay yields selective inhibitors and activators” (2021).

The campaign covered roughly 5,600 compounds. About 390 (7%) showed an effect of 50% or more. Shown is part of a subset that was picked to be rich in strong results.

In this assay the target is T1, Protein deacetylase HDAC6 (Homo sapiens) (UniProt Q9UBN7).
T1 sequence (whole entry): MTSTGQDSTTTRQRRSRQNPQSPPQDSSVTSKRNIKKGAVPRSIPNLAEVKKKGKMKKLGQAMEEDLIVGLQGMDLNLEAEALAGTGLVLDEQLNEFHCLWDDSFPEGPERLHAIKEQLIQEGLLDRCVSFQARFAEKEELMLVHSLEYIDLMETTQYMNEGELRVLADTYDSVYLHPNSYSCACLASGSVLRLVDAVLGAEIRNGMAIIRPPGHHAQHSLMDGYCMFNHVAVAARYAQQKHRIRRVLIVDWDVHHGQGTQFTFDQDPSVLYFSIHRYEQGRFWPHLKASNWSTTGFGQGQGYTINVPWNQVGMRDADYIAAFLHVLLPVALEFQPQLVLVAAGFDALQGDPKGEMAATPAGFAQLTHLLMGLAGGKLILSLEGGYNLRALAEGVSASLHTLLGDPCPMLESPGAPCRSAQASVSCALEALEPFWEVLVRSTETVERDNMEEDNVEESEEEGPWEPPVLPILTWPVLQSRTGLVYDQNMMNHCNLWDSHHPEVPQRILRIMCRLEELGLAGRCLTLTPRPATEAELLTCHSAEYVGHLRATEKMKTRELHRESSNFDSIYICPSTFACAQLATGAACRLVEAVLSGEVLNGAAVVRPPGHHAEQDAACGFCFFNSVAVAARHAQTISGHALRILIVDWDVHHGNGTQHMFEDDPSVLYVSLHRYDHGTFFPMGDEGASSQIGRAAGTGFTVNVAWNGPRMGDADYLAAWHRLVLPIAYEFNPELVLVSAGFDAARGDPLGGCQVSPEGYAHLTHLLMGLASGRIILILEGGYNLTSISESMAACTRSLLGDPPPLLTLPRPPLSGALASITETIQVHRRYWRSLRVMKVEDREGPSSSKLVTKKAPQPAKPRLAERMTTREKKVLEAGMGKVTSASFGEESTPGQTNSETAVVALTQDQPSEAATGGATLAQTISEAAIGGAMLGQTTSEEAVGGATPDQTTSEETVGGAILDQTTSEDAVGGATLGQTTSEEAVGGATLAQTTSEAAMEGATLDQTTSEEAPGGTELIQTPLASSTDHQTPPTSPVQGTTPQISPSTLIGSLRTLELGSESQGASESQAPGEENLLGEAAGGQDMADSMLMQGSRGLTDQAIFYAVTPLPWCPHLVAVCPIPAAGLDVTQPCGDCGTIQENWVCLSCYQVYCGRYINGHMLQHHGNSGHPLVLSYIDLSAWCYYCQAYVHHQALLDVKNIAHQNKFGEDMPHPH
Conditions: at 10 µM.
In the case of `CN1c2ccccc2C(NCCCCCCC(=O)O)c2ccc(Cl)cc2S1(=O)=O` (stereo not drawn), the inhibition was determined as 64.5%. With `O=C(O)c1ccccc1NCCc1ccccc1` the figure was 42.4%. Next, `N#Cc1ccc2[nH]c(O)c(-c3ccc(CN4CCOCC4)cn3)c2c1`: 11.3%.

Take `CC[C@H](C)[C@H]1O[C@]2(C=C[C@@H]1C)C[C@@H]1C[C@@H](C/C=C(\C)[C@@H](O[C@H]3C[C@H](OC)[C@@H](O[C@H]4C[C@H](OC)[C@@H](O)[C@H](C)O4)[C@H](C)O3)[C@@H](C)/C=C/C=C3\CO[C@@H]4[C@H](O)C(C)=C[C@@H](C(=O)O1)[C@]34O)O2`: the inhibition is -4.72%. Take `Nc1nonc1/C(=N/O)Nc1ccc(F)c(Cl)c1`: the inhibition was found to be 6.27%. Next, `CCCc1ccc(C(=O)O)cc1`: 29.1%. Next, `O=C(Nc1ccncc1)C(=O)c1cn(Cc2ccc(Cl)cc2)c2ccccc12`: 11.2%; `CN1CC[C@@]2(C)c3cc(O)ccc3N(C)[C@H]12`: 6.94%; `COc1nc2ccc(Br)cc2cc1[C@@H](c1ccccc1)[C@@](O)(CCN(C)C)c1cccc2ccccc12`: 73.7%. Regarding `CCOC(=O)C12CC1/C(=N\O)c1ccccc1O2` (stereo not drawn), the inhibition was 38.5%. As for `CNC1CC(c2ccc(Cl)c(Cl)c2)c2ccccc21` (stereo not drawn), the inhibition was 30.3%. Next, `O=C1CCC2CCC(=O)N12`: 5.05%; `CC(C)(C)c1ccc(O)cc1`: 17.6%. With `C[C@@H]1COC(Nc2ccc3ncnc(Nc4ccc(OCc5nccs5)c(Cl)c4)c3c2)=N1` the figure was 62.5%. With `Cc1ccc(=O)n(-c2ccc(O)cc2)c1` the figure was 1.55%; with `COc1cccc(CN2C[Si](C)(C)O[Si](C)(C)C2)c1`, 9.47%; with `C=C1/C(=C\C=C2/CCC[C@]3(C)[C@@H]([C@H](C)/C=C/[C@H](C)C(C)(C)O)CC[C@@H]23)C[C@@H](O)C[C@@H]1O`, -3.96%.

For `CCCC(CCC)C(=O)NCc1ccc2c(cnn2-c2ccccc2OC)c1`, the inhibition is -9.99%.

Regarding `CC(C)OC(=O)N[C@H]1Cc2c(n(Cc3ccccn3)c3ccc(C#N)cc23)C1`, the inhibition was found to be -8.91%. With `C/C1=C/C[C@@H](/C(C)=C/c2csc(C)n2)OC(=O)C[C@H](O)C(C)(C)C(=O)[C@H](C)[C@@H](O)[C@@H](C)CCC1` the figure was -9.51%; with `O=C1NC(O)CCN1[C@@H]1O[C@H](CO)[C@@H](O)[C@H]1O` (stereo partly drawn), 15.9%. Next, `COc1ccc(C(=O)Nc2c(Cl)cncc2Cl)cc1OC1CCCC1`: 8.11%; `CCCCCCCCCCCCC/C=C/[C@@H](O)[C@@H](N)COP(=O)([O-])OCC[N+](C)(C)C`: 23.4%.

Consider `Brc1cc2c(cc1[C@@H]1Nc3ccccc3[C@@H]3C=CC[C@@H]31)OCO2.Brc1cc2c(cc1[C@H]1Nc3ccccc3[C@H]3C=CC[C@H]31)OCO2`, for which the inhibition was determined as 2.38%. Next, `C[C@]12CC[C@H]3C(=CCc4cc(O)ccc43)[C@@H]1CCC2=O`: 53.8%; `CCN(CC)C(=O)C1(c2ccccc2)CC1CN` (stereo not drawn): -2.35%. With `CCC[N+]12C3C[C@H](C4C(O)[C@]5(C[C@@H]41)c1ccccc1N(C)[C@@H]35)[C@H](CC)[C@H]2O` (stereo partly drawn) the figure was 26.3%; with `CC(=O)Nc1ccc(Cc2ccc(NC(C)=O)cc2)cc1`, 37.1%.

For the compound `O=C(O)c1ccccc1Nc1cccc(C(F)(F)F)c1`, the inhibition stood at 30.6%. On to `O=C(Nc1ccc(S(=O)(=O)Nc2ccccc2Cl)c(Cl)c1)c1ccccn1`, for which the inhibition came out at 50.8%. Next, `C[C@]12CCC(=O)C[C@@H]1CC[C@@H]1[C@@H]2CC[C@]2(C)[C@@H](O)CC[C@@H]12`: 6.85%.

In the case of `CC(C)(CO)CCCCCCC(C)(C)CO`, the inhibition came out at 17.3%. Take `O=C(Nc1ccc(Br)cc1)c1cc(Br)cc(Br)c1O`: the inhibition was found to be 100%. With `Cn1cc(C(=O)c2cccc3ccccc23)cc1C(=O)O` the figure was 25%; with `Cn1nnc(-c2ccc(-c3ccc(N4C[C@H](COP(=O)(O)O)OC4=O)cc3F)cn2)n1`, -2.24%; with `Cc1cc(O)c2c(c1)C(=O)c1cc(O)cc(O)c1C2=O`, 99.6%.

As to `CN1C(=O)N(c2ccc(C#N)c(C(F)(F)F)c2)C(=O)[C@@]1(CO)c1ccccc1`, the inhibition was determined as 16.8%. With `CN[C@@H]1Cc2cccc3[nH]c(=O)n(c23)C1` the figure was 4.82%; with `C[N+](C)(CF)CCO`, 0.62%. With `C[C@@H](C1=C(CCN(C)C)Cc2ccccc21)c1ccccn1` the figure was -1.4%; with `N=C1CCCN1Cc1[nH]c(=O)[nH]c(=O)c1Cl`, 55.5%; with `O=C(O)CC1CC(c2ccccc2)=NO1` (stereo not drawn), 32.1%. Next, `C(=C\c1ccccc1)/CN1CCN(CCOC(c2ccccc2)c2ccccc2)CC1`: -6.12%.

Regarding `O=c1[nH]c(CCl)nc2sc3c(c12)CCCC3`, the inhibition is 83.4%. In the case of `O=C(Nc1cc(-c2ccccc2)nn1-c1ccccc1)c1ccc([N+](=O)[O-])cc1`, the inhibition came to 23%.

Regarding `O=C1c2cc(Cl)ccc2OC2CCON12` (stereo not drawn), the inhibition came out at 8.29%. Next, `COc1cc(OC)c(/C=C2/C(=O)Nc3ccccc32)c(OC)c1`: -6%; `NC(=O)c1cc[n+](CC2=C(C(=O)[O-])N3C(=O)[C@@H](NC(=O)Cc4cccs4)[C@H]3SC2)cc1`: -9.58%. Next, `Cc1[nH]c(/C=C2\C(=O)Nc3cc(-c4ccccc4)ccc32)c(C)c1CCC(=O)O`: 95.2%; `CC(C)c1nnc(-c2ccc(-c3ccccc3)nc2)n1-c1cccc2nonc12`: 4.02%. Regarding `CC(C)COC(=O)c1ccc(N)cc1`, the inhibition turned out to be 82.8%.

Take `CCOCCOc1ccccc1C(N)=O`: the inhibition was found to be 5.9%. On to `CN(C)CC/C=C1\c2ccccc2Sc2ccc(Cl)cc21`, for which the inhibition is 91.2%. With `O=C(Oc1cccc2cccnc12)c1ccccc1` the figure was 87.1%; with `CCOC(=O)Nc1ccc2c(c1)N(C(=O)CCN(CC)CC)c1ccccc1S2`, 14.5%; with `CCOc1cc2ncc(C#N)c(Nc3ccc(F)c(Cl)c3)c2cc1NC(=O)/C=C/CN(C)C`, 36.7%. Next, `COc1cc(OC)c(/C=C/S(=O)(=O)Cc2ccc(OC)c(OP(=O)(O)O)c2)c(OC)c1`: 6.33%; `Nc1c(CC(=O)O)cccc1C(=O)c1ccccc1`: 0.48%. Next, `Oc1ccccc1`: 7.92%; `COc1cc(OCc2cccc(-c3ccccc3)c2C)cc(OC)c1CN1CCCC[C@H]1C(=O)O`: 64.2%.

For `C[C@]12CC[C@H]3[C@@H](CCC4=CC(=O)CC[C@@]43C)[C@@H]1CC[C@@H]2C(=O)CO`, the inhibition was 32.2%.

`Nc1ncnc2c1ncn2[C@@H]1O[C@H](COP(=O)(O)OP(=O)(O)OP(=O)(O)O)[C@@H](O)[C@H]1O`: the inhibition came out at -7.9%. Next, `Brc1c(Br)c(Br)c2[nH]nnc2c1Br`: 55.5%.
